From PubChem BioAssay (EPA / NIEHS)
Inconclusive results are not listed. Activity calls are given as the source filed them. Rule for the calls: active = hit-call score of the fitted dose curve at least 0.9, where 1 is the maximum; inconclusive = response in the unintended direction; inactive = score below 0.9.

The molecules below were run on Glyceraldehyde-3-phosphate dehydrogenase (Homo sapiens) (UniProt P04406) (assay: CLD_GAPDH_48hr: CellzDirect (CLD) Gene Expression Assay for Baseline Control (Glyceraldehyde 3-phosphate dehydrogenase) at 48 hours (AID 2283706);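 note: active means higher GAPDH mRNA than DMSO vehicle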).
Experimental: CLD_48hr is a cell-based, multiplexed-readout assay that uses hepatocyte, a human liver primary cell, with measurements taken at 48 hours after chemical dosing in a 96-well plate.CLD_GAPDH_48hr is one of 16 assay component(s) measured or calculated from the CLD_48hr assay. It is designed to make measurements of mRNA induction, a form of inducible reporter, as detected with chemiluminescence signals by Quantitative Nuclease Protection Assay (qNPA) technology.Data from the assay component CLD_GAPDH_48hr was analyzed at the endpoint, CLD_GAPDH_48hr, in the positive analysis fitting direction relative to DMSO as the negative control and baseline of activity. Using a type of inducible reporter, gain-of-signal activity can be used to understand changes in the reporter gene as they relate to the gene GAPDH. Furthermore, this assay endpoint can be referred to as a secondary readout, because this assay has produced multiple assay endpoints where this one serves a background control function. To generalize the intended target to other relatable targets, this assay endpoint is annotated to the background measurement intended target family, where subfamily is baseline control.
Human hepatocyte cultures were treated daily for two consecutive days with fresh dosing solutions containing appropriate concentrations of the 320 ToxCast chemicals (chemical identities were blinded to CellzDirect and other ToxCast collaborators), vehicle control (0.2% DMSO), and positive control inducers as summarized in Table 1. Due to the large number of treatment groups and chemicals examined, the ToxCast chemicals were divided into two groups (spanning two independent cultures of hepatocytes from separate donor preparations (Hu778: ToxCast plates 1 and 2; Hu776: ToxCast plates 3 and 4). Each preparation of human hepatocyte cultures was treated with respective vehicle control, medium only control, set of six positive controls/reference chemicals for the five hepatic receptor pathways, and a subset of eight of the ToxCast chemicals (indoxacarb, pyrithiobac-sodium, norflurazon, cyhalofop-butyl, methomyl, thiram, acetochlor, and propiconazole). These replicate data, coupled with internal replicates designed within the blinded ToxCast chemical library, provided additional data to evaluate interindividual differences between hepatocyte preparations and their potential impact on chemical profiles.Cell morphology and integrity were evaluated using phase-contrast microscopy as an indicator of hepatocyte cell health (Tyson & Green, 1987). Cultures for each treatment group (i.e., media, vehicle [0.2% DMSO], positive control inducers [multiple concentrations], and the ToxCast chemicals [multiple concentrations]) were observed and cell morphology was assessed relative to vehicle control cultures at each harvest time point (0, 6, 24, or 48 h). […] Images were evaluated at the conclusion of the study to assess changes in cell integrity and account for the effects of chemical exposure on uncharacteristic changes in concentration-dependent gene expression profiles. The results from these determinations of apparent cytotoxicity were annotated (yes/no) alongside the corresponding qNPA data for reference.At the conclusion of each treatment period, hepatocyte cultures (96-well) were washed with 1 volume of HBSS, lysed by addition of 25 ul ArrayPlate lysis buffer (HTG, Tucson, AZ), and 70 ul/well of Denaturation Oil, denatured by incubation at 95C for 10 min, and frozen at approximately -70C until analysis by nuclease protection assay (qNPA) (Roberts et al., 2007). For qNPA analysis, cell lysates were thawed at 50C for approximately 30 min, qNPA probes were added, and samples were incubated at 95C for 10 min to begin the detection process by denaturing the target RNA, dissociating the duplexes and secondary structure hybridization. At the conclusion of the hybridization period, S1 nuclease reagent was added to each sample to digest all nonprotected nucleotides at 50C for 60-90 min. […]

Sequence of Glyceraldehyde-3-phosphate dehydrogenase (Homo sapiens) (P04406 whole entry, looked up): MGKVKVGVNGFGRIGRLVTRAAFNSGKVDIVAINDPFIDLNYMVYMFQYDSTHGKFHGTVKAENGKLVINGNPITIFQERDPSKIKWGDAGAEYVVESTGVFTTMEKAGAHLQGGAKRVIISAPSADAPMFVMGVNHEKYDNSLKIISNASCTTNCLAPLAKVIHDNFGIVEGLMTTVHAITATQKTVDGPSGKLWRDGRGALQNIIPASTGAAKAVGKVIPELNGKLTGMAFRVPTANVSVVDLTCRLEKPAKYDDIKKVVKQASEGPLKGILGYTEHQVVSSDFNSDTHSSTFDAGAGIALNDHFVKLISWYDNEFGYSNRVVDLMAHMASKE

Structure (SMILES)	outcome
CCCOc1nn(C(=O)NS(=O)(=O)c2ccccc2C(=O)OC)c(=O)n1C	inactive
N#CSCSC#N	inactive
CN(C)NC(=O)CCC(=O)O	inactive
CSC1=N[C@@](C)(c2ccccc2)C(=O)N1Nc1ccccc1	inactive
CCc1cnc(C2=NC(C)(C(C)C)C(=O)N2)c(C(=O)O)c1 (centres undefined)	inactive
S=C1NCCN1	inactive
CCCSP(=O)(OCC)SCCC	inactive
O=c1ccc(=O)[nH][nH]1	inactive
CCOC(=O)CC(SP(=O)(OC)OC)C(=O)OCC (centres undefined)	inactive
COP(=O)(OC)OC(Br)C(Cl)(Cl)Br (centres undefined)	inactive
Cc1nn(-c2cc(NS(C)(=O)=O)c(Cl)cc2Cl)c(=O)n1C(F)F	inactive
COP(=O)(NC(C)=O)SC (centres undefined)	inactive
CC(C)N(C(=O)SCC(Cl)=C(Cl)Cl)C(C)C	inactive
CCC(CC)Nc1c([N+](=O)[O-])cc(C)c(C)c1[N+](=O)[O-]	inactive
CN1COCN(Cc2cnc(Cl)s2)C1=N[N+](=O)[O-]	inactive
CCOP(=O)(OCC)Oc1cc(C)nc(C(C)C)n1	inactive
CCCOCC(=Nc1ccc(Cl)cc1C(F)(F)F)n1ccnc1	inactive

Structure (SMILES)	outcome
Nc1c(Cl)cc([N+](=O)[O-])cc1Cl	inactive
CC(C)=CC1C(C(=O)OCN2C(=O)C3=C(CCCC3)C2=O)C1(C)C (centres undefined)	inactive
CN(C)[C@@H]1C(=O)C(C(N)=O)=C(O)[C@@]2(O)C(=O)C3=C(O)c4c(O)cccc4[C@@](C)(O)[C@H]3[C@H](O)[C@@H]12	inactive
CNC(=O)ON=C(C)SC	inactive
CC(=NC#N)N(C)Cc1ccc(Cl)nc1	inactive
CC1=NNC(=O)N(/N=C/c2cccnc2)C1	inactive
C[N+]1(C)CCCCC1	inactive
CNC(=O)ON=C(SC)C(=O)N(C)C	inactive
CSc1nnc(C(C)(C)C)c(=O)n1N	inactive
Nc1nc(N)nc(NC2CC2)n1	inactive
CN(C)C(=O)Nc1cccc(C(F)(F)F)c1	inactive
CC1(C(=O)Nc2ccc(O)c(Cl)c2Cl)CCCCC1	inactive
COc1cc(OC)nc(Sc2cccc(Cl)c2C(=O)O)n1	inactive
CCCCOC(=O)c1ccccc1C(=O)O	inactive
CCC(=NOC/C=C/Cl)C1=C(O)CC(C2CCOCC2)CC1=O (centres undefined)	inactive
CC[C@H](C)[C@H]1O[C@]2(C=C[C@@H]1C)C[C@@H]1C[C@@H](C/C=C(\C)[C@@H](O[C@H]3C[C@H](OC)[C@@H](O[C@H]4C[C@H](OC)[C@@H](NC)[C@H](C)O4)[C@H](C)O3)[C@@H](C)/C=C/C=C3\CO[C@@H]4[C@H](O)C(C)=C[C@@H](C(=O)O1)[C@]34O)O2	inactive
CCc1cccc(C)c1N(C(=O)CCl)C(C)COC (centres undefined)	inactive
